# Screens: PubChem BioAssay, NMMLSC
# MEKK2 WT-MEK5 – raises or lowers MEK5 binding to wildtype human MEKK2 PB1 domain; bead flow cytometry, Alexa488-MEK5 binding to MEKK2 WT; actives lie on both sides; binding response (% of control), % at 10 µM; 1.1% of 290,000 active; AID 1531; in the data active = binding response below about 67% or above about 130%
# MEKK2mut PB1 HTS – signal of MEK5 binding to mutant human MEKK2 PB1 domain. 0.35% of 290,000 active. bead flow cytometry, Alexa488-MEK5 binding to MEKK2 mutant. percent response, % at 10 µM; in the data active = percent response above about 24%, passing the limit was not always enough
# MEKK3 PB1 HTS – modulators (inhibitors or enhancers) of MEK5 binding to human MEKK3 PB1 domain; bead-based flow cytometry, Alexa488-MEK5 binding to MEKK3; actives lie on both sides; 0 = blocked by unlabeled MEK5, 100 = vehicle; 1.4% of 290,000 active; Q99759; binding response (% of control), % at 10 µM;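 active = binding response more than 3 SD above or below the average of its plate-row segment, actives on both sides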;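 also: Alexa488 bead fluorescence after subtracting the streptavidin-only scavenger bead signal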
# VLA-4 inh – inhibition in a human VLA-4 binding assay | P13612 | VLA-4 expressing cells, ligand binding flow cytometry | inhibition, % (about 7 µM as worked out from the volumes in the protocol) | 0.2% of 330,000 active; in the data active = inhibition above about 50%
# Target sequence (P13612 whole entry, looked up): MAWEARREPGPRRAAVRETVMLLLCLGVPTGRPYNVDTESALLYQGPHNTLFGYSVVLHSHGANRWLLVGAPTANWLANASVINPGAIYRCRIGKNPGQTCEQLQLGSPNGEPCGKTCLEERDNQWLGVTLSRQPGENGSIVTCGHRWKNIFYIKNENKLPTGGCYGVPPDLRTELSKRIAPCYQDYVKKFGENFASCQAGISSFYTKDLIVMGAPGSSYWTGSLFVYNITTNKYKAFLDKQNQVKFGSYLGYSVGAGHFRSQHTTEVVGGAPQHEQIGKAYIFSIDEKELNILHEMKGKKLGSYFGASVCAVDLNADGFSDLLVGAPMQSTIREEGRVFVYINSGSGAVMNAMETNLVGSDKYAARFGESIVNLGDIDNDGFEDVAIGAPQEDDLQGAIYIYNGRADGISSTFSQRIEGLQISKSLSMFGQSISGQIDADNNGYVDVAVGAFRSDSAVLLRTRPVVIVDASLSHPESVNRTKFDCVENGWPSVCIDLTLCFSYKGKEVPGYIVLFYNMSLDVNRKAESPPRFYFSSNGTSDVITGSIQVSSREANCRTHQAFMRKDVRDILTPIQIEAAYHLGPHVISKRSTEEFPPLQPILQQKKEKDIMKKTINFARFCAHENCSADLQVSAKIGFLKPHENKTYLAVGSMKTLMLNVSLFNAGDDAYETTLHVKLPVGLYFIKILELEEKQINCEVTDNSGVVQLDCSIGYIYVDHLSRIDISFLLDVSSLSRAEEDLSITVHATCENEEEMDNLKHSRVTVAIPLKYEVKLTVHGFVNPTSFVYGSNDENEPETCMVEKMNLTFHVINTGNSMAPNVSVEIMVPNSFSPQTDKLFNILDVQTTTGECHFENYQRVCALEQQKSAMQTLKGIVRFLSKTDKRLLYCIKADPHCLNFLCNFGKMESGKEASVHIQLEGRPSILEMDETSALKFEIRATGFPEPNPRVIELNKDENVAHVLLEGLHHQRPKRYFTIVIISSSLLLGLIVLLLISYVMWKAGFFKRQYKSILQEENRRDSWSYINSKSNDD
# MEKK2wt confirm – raises or lowers MEK5 binding to wildtype human MEKK2, retest; shares compounds with MEKK3 PB1 HTS; bead flow cytometry, Alexa488-MEK5 binding to MEKK2 WT; actives lie on both sides; 2.4% of 5,900 active; binding response (% of control), % at 10 µM; in the data active = binding response below about 16% or above about 210%; inactive = in between
# MEKK2mut-MEK5 – signal of MEK5 binding to mutant human MEKK2, retest. shares compounds with MEKK3 PB1 HTS. bead flow cytometry, Alexa488-MEK5 binding to MEKK2 mutant. percent response, % at 10 µM. 2% of 5,900 active. AID 1893; in the data active = percent response mostly above about 71%, no sharp cut-off; inactive = mostly below about 38%;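 also: higher means compound restores mutant binding toward wildtype level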
# MEKK3-MEK5 inh – MEKK3-MEK5 PB1 inhibition, single concentration confirmation | shares compounds with MEKK3 PB1 HTS | bead flow cytometry, Alexa488-MEK5 binding to MEKK3; stronger effect = lower value | binding response (% of control), % at 10 µM | 1.8% of 5,900 active;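 active = binding response below 72% of control, or above a set upper limit, though filed actives all read lower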;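 also: 100% = DMSO only wells and 0% = binding blocked by excess unlabeled MEK5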
# Active calls of the source: *; / = not tested or not shown; ! = not confirmed by another sample; [ ] = dose if it differs, or a comment. Sampled rows, rich in hits. Any-hit rate of the full collection: about 2.2%.
SMILES,MEKK2 WT-MEK5,MEKK2mut PB1 HTS,MEKK3 PB1 HTS,VLA-4 inh,MEKK2wt confirm,MEKK2mut-MEK5,MEKK3-MEK5 inh
COc1ccc(CCC(=O)Nc2ccc(-c3noc(-c4ccc(OC)c(OC)c4)n3)cc2)cc1,123,6,124*,6,111,3,106
CC(=O)c1ccc(NS(=O)(=O)c2ccc3ccccc3c2)cc1,95,-1,73*[inhibitor],12,106,2,99
COC(=O)CCC(=O)N1CCCC(N2CCN(c3cccc(C(F)(F)F)c3)CC2)C1 (configuration not stated),19*[inhibitor],-14,37*[inhibitor],2,100,4,103
COc1cc(OC)c2c(-c3ccccc3)cc(=O)oc2c1C(CCN1CCCC1)c1ccc2c(c1)OCO2 (configuration not stated),175*,23,128*,9,159,34,103
NNC(=O)CNS(=O)(=O)c1ccc([N+](=O)[O-])cc1,101,1,102,2,/,/,/
CSc1ncccc1C(=O)OCC(=O)N1CC(=O)Nc2ccccc21,/,/,/,0,/,/,/
O=C(CN1C(=O)C(=O)N(C2CCCC2)C1=O)Nc1ccccc1OC(F)F,/,/,/,5,/,/,/
C/C(=N/NC(=O)Cc1c(C)[nH][nH]c1=O)c1ccc(O)cc1,113,2,145*,16,97,-5,100
CCC(C)(C)c1ccc(OCCCC[n+]2cccc(C)c2)c(C(C)(C)CC)c1,191*,44,107,/,192,81*,111
CCNc1ccc(C(=O)OCC)cc1NC(=O)c1cccc(N(C)C)c1,95,-2,97,-5,/,/,/
CN(C)C(=O)/C(C#N)=C\c1cc(Br)c(Sc2ccc(Cl)cc2)o1,105,2,132*,19,103,4,103
CC(C)CCOc1cccc(OCC(=O)O)c1,96,1,183*,/,107,4,105
CN(C)c1ccc(C(CNS(=O)(=O)c2ccc([N+](=O)[O-])cc2)N2CCCC2)cc1 (configuration not stated),/,/,/,10,/,/,/
COc1ccc(NC(=O)CN(C)C(=O)CNC(=O)c2ccc(C)s2)cc1,/,/,/,19,/,/,/
COc1cc(/C=N\NC(=O)CNC(=O)C(c2ccccc2)c2ccccc2)ccc1O,98,5,103,6,/,/,/
O=C(CCC1CCCC1)N1CCN(C(=O)COc2ccccc2)CC1,87,-9,75*[inhibitor],12,96,-10,101
COc1ccc(/C=N/NC(=O)CSc2n[nH]c(=O)[nH]c2=O)cc1,103,0,74*[inhibitor],5,103,1,102
CN(C)c1ccc(CN2CCC(C(N)=O)CC2)cc1,92,-5,92,-8,/,/,/
CCOc1ccc(OCC(=O)Nc2ccc(OC)cc2[N+](=O)[O-])cc1,51,-22,37*[inhibitor],4,101,1,101
O=C1NC2(CCCC2)N=C1c1ccc(F)cc1,118,4,122*,3,99,8,100
COc1cc2c(cc1OC)C(c1ccccc1F)NCC2 (configuration not stated),108,9,109,5,/,/,/
O=C(O[C@@H](C(=O)O)[C@@H](OC(=O)c1ccccc1)C(=O)O)c1ccccc1,/,/,/,17,/,/,/
O=C(O)COc1ccccc1/C=N/NC(=O)CSc1nnc(SCc2ccc(Cl)cc2)s1,114,29,130*,11,105,3,111
CCOC(=O)c1ccc(N2CN(CC)CNC2=S)cc1,107,1,130*,21,105,1,103
COC(=O)c1cc(NC(=O)c2ccccc2)c(=O)oc1/C=C/Nc1ccc(Oc2ccccc2)cc1,218*,734*,85,/,87,-30,73
SMILES,MEKK2 WT-MEK5,MEKK2mut PB1 HTS,MEKK3 PB1 HTS,VLA-4 inh,MEKK2wt confirm,MEKK2mut-MEK5,MEKK3-MEK5 inh
COc1ccc2oc(C(=O)Nc3ccc(S(=O)(=O)N(C)C4CCN(C)CC4)cc3)c(C)c2c1,157*,17,107,1,159,28,105
COc1ccc(/C(C)=N/NC2=NCCN2)cc1Cl,116,7,102,23,/,/,/
COc1ccc(S(=O)(=O)N2CCOC2CNC(=O)C(=O)NCCCN2CCOCC2)cc1 (configuration not stated),106,6,100,-9,/,/,/
CCN(CC(=O)NC)S(=O)(=O)c1ccc(C)cc1,95,2,96,18,/,/,/
CCCc1nc(SCC(=O)Nc2nnc(CC)s2)c2c(C)c(C)sc2n1,115,9,122*,8,99,3,100
Cc1ccnc(NS(=O)(=O)c2ccc(NC(=O)c3ccccc3F)cc2)n1,103,2,105,-2,/,/,/
COc1ccccc1OCC(=O)Nc1cc(C)ccc1NC(=O)c1ccco1,103,6,100,-4,/,/,/
CCOc1ccc(CCNC(=O)CCNS(=O)(=O)c2ccc3c(c2)CCN3C(C)=O)cc1OCC,95,-6,94,12,/,/,/
Cc1cccn2c(=O)c(/C=C(\C#N)C(=O)NC3CCS(=O)(=O)C3)c(N3CCC(C)CC3)nc12 (configuration not stated),104,-1,131*,1,102,-1,105
Cn1cccc1CC(=O)NNC(=S)Nc1ccc(F)cc1,105,-1,104,-3,/,/,/
CC(NCc1cc(Br)ccc1OCC(=O)NCc1ccccc1)c1ccccc1 (configuration not stated),117,1,116,30,/,/,/
O=C(CN1CCN(S(=O)(=O)c2ccccc2)CC1)Nc1ccccc1Cl,107,6,106,2,/,/,/
CCNC(=S)NNC(=O)C1CCCCC1,2.0*[inhibitor],-16,2.0*[inhibitor],14,103,-9,99
O=[N+]([O-])c1cc(/C=N/Nc2nc3ccccc3[nH]2)c(O)cc1O,104,0,132*,0,98,2,103
CC1Cc2ccccc2N1S(=O)(=O)c1cccs1 (configuration not stated),8.0*[inhibitor],18,104,3,87,-12,91
COC(=O)c1cc(C(C)=O)c(C)[nH]c1=O,112,1,128*,-5,96,-3,98
